Shown are actives, neighbours in structure and some others; about 6% of the full set was active somewhere.
DRD3 antagonist: blocks the human D3 dopamine receptor; P35462; 2.5% of 360,000 active; max response, negative = inhibition, %; D3R cells, DiscoveRx beta-arrestin luminescence, antagonist mode; active compounds read low; in the data active means max response below about -50%; inconclusive means no clear call, values can overlap the other calls
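Cells expressing the human receptor were seeded at 1500 cells/well, incubated overnight at 37 degrees C in 5% CO2, then exposed to library compounds with dopamine controls for 90 minutes at 37 degrees C before luminescent detection.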
DRD3 agonist: activates the human D3 dopamine receptor; D3R DiscoveRx beta-arrestin cells, luminescence, 90 min; AID 652048; P35462; 0.58% of 410,000 active; max activation, %; in the data active means max activation above about 30%
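Agonist-mode cell screen: cells plated at 1500/well and incubated overnight at 37 °C, then exposed to library compounds for 90 min at 37 °C. Detection reagent was added for 30–60 min at room temperature, and luminescence was read.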
D1 antag: antagonists of human D1 dopamine receptor | P21728 | activity change, negative = inhibition, % at 10 µM | HEK293 TREx D1 cells, calcium flux, dopamine EC80; active compounds read low | 3.2% of 360,000 active; in the data active means activity change below about -30%
Target sequence (P21728 whole entry, looked up): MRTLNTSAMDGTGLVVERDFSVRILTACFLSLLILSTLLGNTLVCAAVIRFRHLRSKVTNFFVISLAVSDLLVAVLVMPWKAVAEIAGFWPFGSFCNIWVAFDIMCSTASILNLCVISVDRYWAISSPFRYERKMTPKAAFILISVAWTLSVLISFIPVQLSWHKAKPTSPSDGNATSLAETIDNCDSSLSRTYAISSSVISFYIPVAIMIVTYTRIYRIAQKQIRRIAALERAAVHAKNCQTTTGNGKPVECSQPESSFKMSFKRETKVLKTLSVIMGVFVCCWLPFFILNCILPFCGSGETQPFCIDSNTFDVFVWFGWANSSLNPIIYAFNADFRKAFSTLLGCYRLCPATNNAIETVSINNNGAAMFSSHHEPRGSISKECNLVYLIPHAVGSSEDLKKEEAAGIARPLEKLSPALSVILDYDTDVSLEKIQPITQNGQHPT
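HEK293 T-REx cells expressing inducible, force-coupled D1 receptor; no-wash Ca dye, 30–90 min RT. Cmpd → 180 s read at 1 Hz → EC80 DA → 180 s read.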
D1 agonist: agonists of human D1 dopamine receptor | 1% of 360,000 active | activation, % at 2 µM | HEK293 T-REx D1 cells, calcium flux, agonist mode | P21728; in the data active means activation above about 30%
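Agonism was scored from calcium flux recorded over 180 s (1 read/s) after pintool compound addition, following a 10-cycle baseline. Cells were inducible force-coupled HEK293 TREx D1, plated overnight at 30 C and loaded with no-wash calcium dye.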
D1 PAM: human D1 dopamine receptor positive modulation. P21728. HEK293 TREx D1 cells, calcium flux, dopamine EC20 potentiation. potentiation, % at 10 µM. 0.036% of 360,000 active. AID 504651; in the data active means potentiation above about 30%
Each line names hits and unclear results; the compound was inactive in the other large screens; ! = a repeat was not active.

C=C1CCC2C(C)(C)[C@H](O)CC[C@@]2(C)[C@@H]1COc1cc(=O)oc2ccccc12 (stereo partly specified)	none
CCOC(=O)C1CCN(Cc2nnnn2CCc2ccccc2)CC1	none
Cc1cccc(C(=O)Oc2c(Br)cc(Br)cc2/C=N/NC(=O)c2ccncc2)c1	none
N#C/C(=C\c1ccc(-c2cc(Cl)ccc2Cl)o1)C(=O)Nc1ccccc1C(=O)O	DRD3 agonist 33 (no result: DRD3 antagonist)
Cc1cc2c(s1)c1cnn(Cc3ccc(F)c(F)c3)c(=O)c1n2C	none (no result: DRD3 antagonist, DRD3 agonist)
CCCCNCCOCCOc1ccc(C)cc1[N+](=O)[O-]	DRD3 antagonist -53
CCOC(=O)CCc1c(C)nc(SCCN2CCCC2)c(C#N)c1C	DRD3 antagonist -55.5
Cc1sc2nc(C)n(/N=C/c3ccc(O)cc3O)c(=O)c2c1C	D1 antag -83.9
O=C(NOC[C@H](O)CO)c1ccc(F)c(F)c1Nc1ccc(I)cc1F	none (no result: DRD3 antagonist, D1 antag, D1 agonist, D1 PAM)
Oc1ccc(/C=N/n2c(C3CCCCC3)n[nH]c2=S)c(O)c1	none
O=C1C(Cc2ccccc2)Nc2ncnc(N3CCc4ccccc4C3)c2N1Cc1ccc(Cl)cc1 (stereo unspecified)	DRD3 antagonist -59
CC(=O)C1=C(C)NC2=C(C(=O)c3ccccc32)C1c1ccccc1 (stereo unspecified)	DRD3 antagonist -52
O=C(NCC1CCN(S(=O)(=O)c2ccccc2)CC1)Nc1ccccc1	none
CC(C)(C)NC(=O)[C@H]1CC[C@H]2[C@@H]3CC=C4C=C(C(=O)O)CC[C@]4(C)[C@H]3CC[C@]12C	none (no result: DRD3 antagonist, D1 antag, D1 agonist, D1 PAM)
CN1CCc2c(sc3c2C(=O)NC(c2ccc(C(C)(C)C)cc2)N3)C1 (stereo unspecified)	D1 agonist 37 (no result: DRD3 antagonist)
CN(C)CCCN(C(=O)CCOc1ccccc1)c1nc2ccc(F)cc2s1	DRD3 antagonist -91
CCCC(C)(C)C(=O)N1CCC1(C)C(=O)NS(=O)(=O)c1ccccc1Cl (stereo unspecified)	none (no result: D1 antag, D1 agonist, D1 PAM)
O=C(CN(c1ccccc1)S(=O)(=O)c1ccccc1[N+](=O)[O-])Nc1cccnc1	none
Cc1cccc(C)c1NC(=O)N1CCC(c2nc3ccccc3o2)CC1	DRD3 antagonist -75
COc1ccc(-n2c(=O)c3c4c(sc3n(CC(=O)N3CCCCC3C)c2=O)CCC4)c(OC)c1 (stereo unspecified)	D1 antag -71 (no result: DRD3 antagonist)
O=C(NCCCCNCCCNC(=O)c1ccccc1)c1ccccc1	DRD3 antagonist -50.7 (no result: D1 antag, D1 agonist, D1 PAM)
NS(=O)(=O)c1ccc(NC(=O)CN2C(=O)COc3ccc(Cl)cc32)cc1	none (no result: DRD3 antagonist)
COc1cccc(NC(=S)N(CCCN2CCC(C)CC2)Cc2cccs2)c1	DRD3 antagonist -84
COc1ccc(NC(=O)CCN2CCN(S(=O)(=O)c3cc(Cl)ccc3Cl)CC2)cc1	none
O=[N+]([O-])c1ccc(COc2ccccc2/C=N/O)cc1	D1 antag -49
CCC1Nc2ncnc(N3CCCCC3)c2N(Cc2ccc(Cl)cc2)C1=O (stereo unspecified)	DRD3 antagonist -65! (no result: D1 antag, D1 agonist, D1 PAM)
Cc1onc(-c2ccccc2)c1C(=O)NCc1ccc2c(c1)OCO2	none
O=c1[nH]c(Nc2ccccc2)cc2cc(Br)ccc12	none (no result: D1 antag, D1 agonist, D1 PAM)
Cc1c(Cl)cccc1NC(=S)NNc1ncc(C(F)(F)F)cc1Cl	DRD3 antagonist -75.5
CC(=O)OCc1cc(-c2nn(C)c(=O)c3ccccc23)ccc1C	none
COc1cc(/C=N/NC(=O)c2cc(-c3ccc4c(c3)OCO4)n[nH]2)ccc1O	DRD3 agonist 61
COC(=O)c1ccc(NC(=O)CC2C(=O)N(c3cccc(OC)c3)C(=O)N2C(C)C)cc1 (stereo unspecified)	D1 antag -31.9 (no result: DRD3 antagonist)
CCCc1cc(=O)n2[nH]c(-c3ccco3)nc2n1	DRD3 agonist 43
COc1cc([N+](=O)[O-])cc2sc(NC(C)=O)nc12	none
COc1ccc(C(O)(C(C)C)C(CN2CCOCC2)c2ccc(Cl)cc2)cc1 (stereo unspecified)	DRD3 antagonist -55
CCOC(=O)c1cnc2ccc(OCC)cc2c1N1CCN(c2ccccc2F)CC1	none (no result: DRD3 antagonist)
O=C(CSc1nc2c(oc3ccccc32)c(=O)n1CC1CCCO1)NCc1ccccc1 (stereo unspecified)	none
Cn1ncc(Br)c1C(=O)Nc1c(F)c(F)cc(F)c1F	none
COc1cc(NC(=O)Cn2nc(C(F)(F)F)c(Br)c2C)cc([N+](=O)[O-])c1	D1 antag -34
COc1ccc(-n2c3c(cc(C#N)c2=O)C(=O)CCC3)cc1	none
O=C(CSc1nc2c([nH]c3ccccc32)c(=O)n1-c1cccc(Cl)c1)NCc1ccccc1	none (no result: DRD3 antagonist)
CSC1=C(C#N)C(=O)NC(c2ccccc2O)S1 (stereo unspecified)	none
Cn1c(=O)c2c(-c3ccc(Cl)cc3)n(Cc3ccc(Cl)cc3)cc2n(C)c1=O	none (no result: DRD3 antagonist)
O=C(Oc1c(CN2CCOCC2)cc(Cl)c2cccnc12)c1ccccc1F	DRD3 antagonist -85
O=C(CSc1nc2ccccc2s1)N1c2ccccc2Sc2ccc(Cl)cc21	D1 antag -48.9
O=C(CSc1ccc(C(F)(F)F)cc1[N+](=O)[O-])Nc1ccccc1	D1 agonist 37.2
COc1ccc(-c2noc(CNS(=O)(=O)c3ccc(NC(C)=O)cc3)n2)cc1	none
CCOc1cc(Br)cc(C2NC(=O)c3c(sc4c3CCN(C)C4)N2)c1O (stereo unspecified)	none (no result: DRD3 antagonist)
Cc1ccc(C)c(NC(=O)c2ccc3c(c2)CCN3S(C)(=O)=O)c1	none
COc1ccc(-c2nc(CN3CCN(C(=O)c4ccco4)CC3)c(C)o2)c(F)c1	DRD3 agonist 35
N#C/C(=C/c1ccc(-c2ccc(S(N)(=O)=O)cc2)o1)C(=O)Nc1ccccc1	none
COc1ccc2c(Cl)c(-c3nnc(SCC(=O)c4ccccc4)n3C)sc2c1	D1 antag -43
CCN(CC)CCCNC(=O)Cn1cnc2ccc(S(=O)(=O)N3CCC(C)CC3)cc2c1=O	D1 antag -39
CCOc1ccccc1N(C)C(=O)c1sc2nc3n(c(=O)c2c1C)CCCC3	none (no result: DRD3 antagonist)
CC(C)(C)n1ncc2c(=O)n(CC(=O)NCc3ccccc3)cnc21	none
Cc1cccc(NC(=O)c2cc3c([nH]c2=O)CC(c2ccccc2)CC3=O)c1 (stereo unspecified)	none (no result: DRD3 antagonist)
